From PubChem BioAssay (EPA / NIEHS)
Calls of active or inactive are those of the source. The calls were made as follows: active = hit-call score of the fitted dose curve at least 0.9, where 1 is the maximum; inactive = score below 0.9.

biological target: Heat shock factor protein 1 (Homo sapiens) (UniProt Q00613); experiment: ATG_HSE_CIS: Attagene CIS-FACTORIAL HepG2 Assay for human Heat Shock Transcription Factor 1 (HSE) (AID 2282953); conditions: HepG2 HSE cis-reporter, Attagene RNA transcription; actives raise or lower the signal
Sequence (Q00613 whole entry, looked up): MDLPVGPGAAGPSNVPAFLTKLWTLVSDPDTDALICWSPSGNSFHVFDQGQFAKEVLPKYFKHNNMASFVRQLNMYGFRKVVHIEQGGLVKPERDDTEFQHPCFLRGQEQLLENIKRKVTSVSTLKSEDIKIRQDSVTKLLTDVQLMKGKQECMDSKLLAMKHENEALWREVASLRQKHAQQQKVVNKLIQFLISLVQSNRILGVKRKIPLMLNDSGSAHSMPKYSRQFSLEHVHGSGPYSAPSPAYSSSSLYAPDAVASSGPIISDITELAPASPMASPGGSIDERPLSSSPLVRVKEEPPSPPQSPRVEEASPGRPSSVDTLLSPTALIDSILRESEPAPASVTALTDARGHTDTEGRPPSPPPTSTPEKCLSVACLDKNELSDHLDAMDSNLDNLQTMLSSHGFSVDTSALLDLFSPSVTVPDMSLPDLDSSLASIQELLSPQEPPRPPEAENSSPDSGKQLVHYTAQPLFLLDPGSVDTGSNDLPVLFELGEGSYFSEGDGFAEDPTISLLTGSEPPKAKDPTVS
How it was run: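 After a 24 h incubation with test chemical, transfected HepG2 cells were harvested for RNA; reporter transcripts were measured by RT-PCR and capillary electrophoresis. Values reflect gain or loss of signal relative to DMSO.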

outcome, inactive:
CCCCC(CC)COC(=O)c1ccccc1O (centres undefined)
CCCOC(=O)CCCCC(=O)OCCC
CCOC(=O)N1CCC(=C2c3ccc(Cl)cc3CCc3cccnc32)CC1
c1ccc(-c2ccccn2)nc1
CNC(=S)N(C)C
C[C@]12C=CC(=O)C=C1CC[C@@H]1[C@@H]2[C@@H](O)C[C@@]2(C)[C@H]1CC[C@]2(O)C(=O)CO
Cc1ccc(C(C)(C)C)cc1

tested on: not listed separately; experiment: ATG_MRE_CIS: Attagene CIS-FACTORIAL HepG2 Assay for human Metal Responsive Element (MRE) (AID 2282954); conditions: HepG2 MRE cis-reporter transcription, Attagene multiplex; actives raise or lower the signal
How it was run: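 HepG2 cells transiently transfected with cis-element-driven reporter units; mRNA measured 24 h after dosing. Reporter transcripts quantified by RT-PCR, FAM labelling, HpaI digestion and capillary electrophoresis; bidirectional fit versus DMSO.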

outcome, inactive:
CCCCCCCCCCCCCOP(=O)(O)O
CC(C)=CCC[C@H](C)CCO
NC(=O)OCC(COC(N)=O)c1ccccc1
CCCCC(CC)COCC1CO1 (centres undefined)
CC(=O)OCC(=O)[C@@]12N=C(C)O[C@@H]1C[C@H]1[C@@H]3CCC4=CC(=O)C=C[C@]4(C)[C@H]3[C@@H](O)C[C@@]12C
CC=CC(=O)N(CC)c1ccccc1C
CN1C(=O)N(C)C(O)C1O (centres undefined)
COc1ccc2nc(N)sc2c1
CCOCC(=O)O
Nc1ncn([C@@H]2O[C@H](CO)[C@@H](O)[C@H]2O)c(=O)n1
OC1CCCC1
O=c1c2ccccc2oc2ccccc12
CC(C)CCCC(C)CC=O (centres undefined)
CC(=O)NS(=O)(=O)c1ccc(N)cc1
O=C1c2ccccc2C(=O)C1c1nc2ccccc2c(Br)c1O
C[C@]12CCC(=O)C=C1CC[C@@H]1[C@@H]2C(=O)C[C@@]2(C)[C@H]1CC[C@]2(O)C(=O)CO
CCN(CC#N)c1cccc(C)c1
